# KCNH2 3.1 inh = KCNH2 3.1 (human) potassium channel inhibition; U2OS KCNH2 3.1, thallium flux FluxOr; active compounds read low; activity change, % (tested at about 1.8 µM); 0.95% of 340,000 active;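 active = maximum activity change below -70%; inconclusive = maximum activity change from -70% to -50%; inactive = maximum activity change above -50%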;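 also: thallium influx rate constant from kinetic fluorescence after stimulation buffer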
#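 Steps: virus added to U2OS suspension (4 h, RT, dark); medium with 10% FBS added, cells plated, 37 C overnight; FluxOr/Red40 loading buffer 45 min RT; stimulation buffer, 2 min kinetic read; rate constant normalized.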
# TRPV1 agonist = activates the human vanilloid receptor TRPV1 | Q8NER1 | 0.19% of 320,000 active | TRPV1-expressing cells, Fluo-8 calcium influx, agonist mode | activation, % at 8.33 µM; in the data active = activation above about 80%; inconclusive = between about 30% and that limit
#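 Fluo-8 calcium influx in TRPV1-expressing cells, kinetic read (ex 480/em 520 nm). Compound added and read 3 min for agonist activity, followed by capsaicin at EC20 final and 2 min further read for enhancement.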
# KCNH2 WT inh = KCNH2 (human, wildtype) channel inhibition | Q12809 | U2OS, BacMam KCNH2, thallium flux FluxOr; active compounds read low | activity change, % at 1.84 µM | 0.37% of 340,000 active | AID 720551;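 active = maximum activity change below -70%; inconclusive = maximum activity change between -70% and -50%; inactive = maximum activity change above -50%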
#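 U2OS cells transduced with wild-type KCNH2 virus are loaded with FluxOr dye for 45 min, and thallium flux is measured in kinetic reads before and after stimulation buffer. Rate constants are normalized to DMSO controls.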
# p53 reactivation = mutant p53 re-activation in reporter cells | 0.063% of 320,000 active | Potency, µM (highest dose often 92.2 µM), usual class: activators | H1299 p53-A138V BP100-luciferase reporter, luminescence, 24 h; active = well fitted activation curve with a large enough effect; inconclusive = small, poorly fitted or top-dose-only effect; inactive = no such curve, though single readings can be large or run the other way; also: nearly all actives have a fitted effect of over 45% in size
#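 p53-null H1299 cells stably carrying temperature-sensitive p53-A138V and a BP100-luciferase reporter were pinned with compounds (4-point, 1:5 series) and held 24 hrs at 37 deg C. Luminescence was read 10 min after detection reagent.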
# TRPV1 PAM = potentiators of human vanilloid receptor 1 (TRPV1) | Q8NER1 | 0.02% of 320,000 active | potentiation, % at 8.33 µM | TRPV1-expressing cells, Fluo-8 calcium influx, capsaicin EC20 potentiation; in the data active = potentiation above about 80%; inconclusive = between about 30% and that limit
#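 Cells expressing TRPV1 were dye-loaded with Fluo-8 and read kinetically: 10 s baseline, 3 min after compound (agonist portion), then 2 min after EC20 capsaicin (allosteric enhancer portion). Calcium-bound dye fluorescence at 480/520 nm.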
# ClpP mod = qHTS Assay for Activators of ClpP | 1.9% of 340,000 active | Potency, µM (top dose mostly 57.5 µM) | ATP-dependent Clp protease proteolytic subunit (Bacillus subtilis (strain 168)), P80244 | purified B. subtilis ClpP, FRET peptide cleavage, 20 min; active = well fitted falling curve with a large enough effect; inconclusive = small, poorly fitted or top-dose-only effect; inactive = no such curve, though single readings can be large or run the other way; also: the source files actives as falling curves though it sought activators and does not explain the sign; nearly all actives have a fitted effect of over 65% in size
# Target sequence (P80244 whole entry, looked up): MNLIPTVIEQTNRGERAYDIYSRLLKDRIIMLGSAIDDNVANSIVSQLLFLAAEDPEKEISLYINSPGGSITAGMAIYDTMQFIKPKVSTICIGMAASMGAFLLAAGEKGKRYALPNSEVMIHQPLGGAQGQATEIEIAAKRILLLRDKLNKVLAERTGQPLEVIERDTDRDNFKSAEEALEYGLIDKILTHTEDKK
#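 FRET quenching reversal measured ClpP activation: 10 microg/mL B. subtilis ClpP at pH 8 with the FRET-FV decapeptide, read at 430 nm after 320 nm excitation. The 20-min minus 0-min signal was scaled between DMSO/no-enzyme wells and ADEP (5.8 microM final).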
# A number is an active result; - = inactive; ? = inconclusive; . = no result shown. Rows were chosen to be rich in hits. Some 2.6% of all compounds tested hit in one or more screens of this group.
SMILES,KCNH2 3.1 inh,TRPV1 agonist,KCNH2 WT inh,p53 reactivation,TRPV1 PAM,ClpP mod
O=C(Nc1ccc(OC(F)(F)F)cc1)Nc1cccc([N+](=O)[O-])c1,-,?,-,35µM,-,-
CC(C)c1cc(NCCCN2CCOCC2)n2c(nc3ccccc32)c1C#N,-,-,-,-,-,28.2µM
COc1ccc(CNC(=O)C2(CC3CC(c4ccccc4)=NO3)CCN(C(=O)Cc3ccc(F)cc3)CC2)cc1 (configuration not stated),-72,.,-,.,.,-
OCC1(Cc2ccc(Cl)cc2)CCN(Cc2ccccc2F)CC1,?,-,-,-,-,-
Cc1cc(F)c(F)c(C(=O)N2CCC(C)CC2)c1Cl,-135,-,-,-,-,-
Cc1ccc(CN(CC(O)COc2cccc3[nH]cc(C)c23)C(C)(C)C)cc1 (configuration not stated),-74,-,-,-,-,-
COc1cc(-c2nc3ccccc3s2)ccc1O,-,-,-,?,-,8.9µM
CCCn1c(N2CCN(C(=O)Nc3ccccc3)CC2)nc2ccccc21,-104.7,?,-,-,-,-
COc1cc2cc(CN(CCO)C(=O)c3cccs3)c(=O)[nH]c2cc1OC,-,-,-,-,-,31.6µM
S=C(NN=Cc1ccccn1)N(Cc1ccccn1)Cc1ccccn1,-,.,-,.,.,22µM
CC[N+](CC)(CC)CC(=O)Nc1ccc(SC(F)F)cc1,-,-,-,-,-,-
O=C(NCCCn1ccnc1)Nc1cccc(Cl)c1,-,-,-,-,-,-
COc1ccc(-c2cc(-c3ccccc3)nc(Cl)n2)cc1OC,-,-,-,-,-,.
C/C=C(/C)C(=O)OC1c2c(ccc3ccc(=O)oc23)OC(C)(C)C1OC(C)=O (configuration not stated),-,-,-,-,-,16µM
CCCCc1cc(=O)oc2cc(C)cc(OCC(=O)NCC3CCC(C(=O)O)CC3)c12 (configuration not stated),-,-,-,.,-,-
Cc1ccc(NC(=O)CSc2nnc(-c3ccc([N+](=O)[O-])cc3)o2)c(C)c1,.,.,.,.,.,-
COc1cccc(-c2ccc3c(N)c(C(=O)c4ccc(F)cc4)sc3n2)c1,.,.,.,.,.,-
O=C(c1ccccc1)N1N=C(c2ccccc2)CC1c1ccccc1[N+](=O)[O-] (configuration not stated),-,-,-,-,-,25µM
COc1ccc(CCN2C(=O)C3C4C=CC(C5CC45)C3C2=O)cc1OC (configuration not stated),-,-,-,-,-,-
COc1ccc(NC(=O)CSc2nnc3ccc(-c4ccccn4)nn23)cc1,-,-,-,-,-,16µM
CCc1nnc2sc(-c3ccc(NC(=O)c4ccc5c(c4)OCCO5)cc3)nn12,-,-,-,-,-,28µM
CC(=O)Nc1nc2n(n1)C(c1ccc(F)cc1)C=C(c1ccccc1)N2 (configuration not stated),-,-,-,-,-,?
CCOC(=O)/C(=C/c1c(C)n(C)c2ccc([N+](=O)[O-])cc12)C(C)=O,-,-,-,-,-,.
CCOC(=O)C(C(=O)OCC)C1N=C(N)N=C2Oc3ccccc3N21 (configuration not stated),-,?,-,-,-,25µM
CC(C)(C)c1nn2cnnc2n(/N=C/c2ccccc2)c1=O,-,-,-,-,-,-
CC(NC(=O)C1CC=CCC1C(=O)O)C1CC2CCC1C2 (configuration not stated),-,-,-,-,?,-
Cc1ccc(S(=O)(=O)N(C)c2ccc3ccccc3c2)cc1,-147.9,-,-,-,-,-
Cn1c(=S)[nH]c2sc3c(c2c1=O)CCC(C(C)(C)C)C3 (configuration not stated),.,-,.,20µM,-,.
CC(Nc1ccc(Cl)cc1)c1cc(Cl)ccc1O (configuration not stated),-,-,-,-,-,-
Cc1ccc(CCNC(=O)C(NS(=O)(=O)c2ccc3c(c2)oc(=O)n3C)C(C)C)cc1 (configuration not stated),.,.,.,.,.,-
